# DT40 TDP1 CPT = growth inhibition of DT40 Tdp1-/-;hTDP1 cells with camptothecin (screen for TDP1 inhibitors). chicken DT40 Tdp1-/-;hTDP1 cells + 20 nM CPT, ATP luminescence, 48 h. Potency, µM (doses to about 46.2 µM), actives largely listed as inhibitors. actives 12% (n = 420,000). AID 686979; note: nearly all actives have a fitted effect of over 55% in size
#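 Chicken DT40 Tdp1-/- cells stably complemented with human TDP1 were seeded at 400 cells/well in medium containing 20 nM camptothecin, exposed to pin-transferred compounds, and grown at 37 °C for at least 48 hr. Viability was read as ATP luminescence.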
# TDP1 block = inhibitors of human tyrosyl-DNA phosphodiesterase TDP1. Q9NUW8. recombinant TDP1, AlphaScreen DNA substrate cleavage. Potency, µM (series often up to 130 µM), most hits filed as inhibitors. actives 0.28% (n = 350,000); note: nearly all actives have a fitted effect of over 40% in size
#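 AlphaScreen read-out: signal falls as enzyme removes the 3' tyrosine-FITC from a 5'-biotinylated DNA oligo (15 nM, 5 min, RT). Enzyme was E. coli-made recombinant Tdp1 at 1 nM, exposed to compound for 15 min beforehand; beads 10 ug/ml, 10 min.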
# DT40 TDP1 no CPT = qHTS for Inhibitors of human tyrosyl-DNA phosphodiesterase 1 (TDP1): qHTS in cells in absence of CPT | DT40 Tdp1-/- hTDP1 cells, no CPT, ATP luminescence, 48 h | Potency, µM (series often up to 46.2 µM), usual class: inhibitors | actives 15% (n = 420,000); note: nearly all actives have a fitted effect of over 55% in size
#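 Chicken DT40 Tdp1-/- cells complemented with human TDP1, screened without camptothecin (DMSO vehicle only), 400 cells/well. Compounds pin-transferred, cells incubated at 37 °C for at least 48 hr. Growth read as ATP-dependent luminescence (CellTiter-Glo, 30 min at RT).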
# ClpP mod = qHTS Assay for Activators of ClpP; Potency, µM (titrated, usually from 57.5 µM); ATP-dependent Clp protease proteolytic subunit (Bacillus subtilis (strain 168)), P80244; purified B. subtilis ClpP, FRET peptide cleavage, 20 min; actives 1.9% (n = 340,000); AID 651965, 2013; active = well fitted falling curve with a large enough effect; inconclusive = small, poorly fitted or top-dose-only effect; inactive = no such curve, though single readings can be large or run the other way; note: the source files actives as falling curves though it sought activators and does not explain the sign; nearly all actives have a fitted effect of over 65% in size
# Target sequence (P80244 whole entry, looked up): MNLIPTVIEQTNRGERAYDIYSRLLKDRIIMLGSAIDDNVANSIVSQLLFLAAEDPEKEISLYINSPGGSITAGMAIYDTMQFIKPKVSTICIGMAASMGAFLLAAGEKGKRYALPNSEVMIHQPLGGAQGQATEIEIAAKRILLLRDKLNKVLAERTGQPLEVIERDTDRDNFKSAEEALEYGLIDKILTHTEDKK
#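 Buffer: 100 mM Tris/HCl pH8, 100 mM KCl, 0.05% low protease BSA, 2.5% glycerol, 0.01% Tween-20. ClpP 10 microg/mL final; 20 min RT; delta FRET normalized to ADEP and DMSO controls.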
# A number is an active result; i = inactive; ? = inconclusive; nt = no result given; ! = not active in a repeat; [ ] = remark or other dose. A selection: hits, their analogues and other compounds. The true share with any hit is near 17%. Unless noted, calls come from the whole dose curve; as a rule, active = well fitted curve in the direction sought with a large enough effect; inconclusive = small, poorly fitted or top-dose-only effect, or another doubt; inactive = no such curve, though single readings can be large; an effect the other way counts as inactive or inconclusive.
SMILES,DT40 TDP1 CPT,TDP1 block,DT40 TDP1 no CPT,ClpP mod
CC(=O)OC[C@@H]1CN(Cc2ccccc2)C[C@H](n2cnc3c(NCC(C)C)ncnc32)O1,?,nt,?,i
CC(C)CNC(=O)COC(=O)c1c2c(nc3ccccc13)/C(=C/c1cccs1)CC2,?,nt,26µM,i
COc1ccc(Nc2ncc(C(=O)N3CCN(c4cccc(Cl)c4)CC3)c3ccccc23)cc1,15µM,i,4.6µM,?
COc1ccc(/C=C2/C(=O)N(c3nc4ccccc4s3)N=C2CSc2ccc(Cl)cc2)cc1,i,i,?,i
CC(=O)Nc1ccc(S(=O)(=O)N(C)CC(=O)OCC(=O)NNC(=O)c2ccccc2F)cc1,i,i[0.505 µM],i,11.2µM
CCOc1ccc(CNC(=O)CCCn2c(=O)c3cccn3c3ccccc32)cc1,?,i,?,i
COc1ccc(-n2c(C)cc(C(=O)CN3C(=O)c4ccccc4C3=O)c2C)cc1,i,i,?,i
CN(Cc1ccccc1)C(=O)c1ccc([N+](=O)[O-])o1,23µM,i,?,i
CN(CC(=O)Nc1ccc(Cl)c(C(F)(F)F)c1)C(=O)c1ccccc1SCC(=O)N1CCCC1,18.4µM,nt,?,i
Cc1nc(NCc2ccccc2)c2nc(-c3ccccc3)n(C(C)CN(C)C)c2n1 (stereo unspecified),nt,i,nt,nt
COC(=O)c1cc(-c2c(C)oc3cc(OC(C)C)ccc3c2=O)c(C)o1,15µM,i,15µM,i
COc1ccc(NC(=O)Cn2nnc(-c3ccccc3NC(=O)c3cccs3)n2)cc1,?,i,?,i
COc1ccccc1C1CN(Cc2cccn2-c2ncccn2)Cc2ccccc2O1 (stereo unspecified),i[9.04 µM],nt,i,nt
C=CCC(C)(O)/C=C/c1ccccc1 (stereo unspecified),nt,i,nt,nt
O=C(O)CCc1ccc(-c2ccc(Br)cc2)n1Cc1ccco1,i,i,i,i
C=CC[C@H](CC(=O)NCCO)C(=O)NCCOC(=O)[C@@H](CC=C)Cc1ccc(F)cc1,i,i,i,i
CC1(C)CN(c2ccccc2)C(=O)[C@H]1CC(=O)Nc1ccccc1,i,nt,i,i
CCOc1ccc(C(=O)Nc2ccc(-c3nc4cc(CC)ccc4o3)cc2)cc1,3.7µM,i[12.3 µM],?,i
COc1ccc(CCCNC(=O)C2Cc3c(-c4ccc5c(c4)OCO5)ccnc3O2)cc1 (stereo unspecified),?,nt,?,i
CC1=NN(c2ccc(C)cc2)C(=O)/C1=C\C=C\c1ccccc1,11.6µM,i,9.2µM,nt
CCCCn1c(=O)c2c(nc3n2CCCN3Cc2ccccc2)n(C)c1=O,?,nt,23µM,nt
Cc1ccc2cc3c(nc2c1)N(Cc1ccco1)CC3,?,i,?,28µM
COc1ccc(N2CCN(C(=O)C3CCCN(S(=O)(=O)c4ccc5c(c4)oc(=O)n5C)C3)CC2)cc1 (stereo unspecified),12µM,i,10µM,i
COc1cc(/C=N/Nc2ccc(S(N)(=O)=O)cc2[N+](=O)[O-])cc(OC)c1O,i,i,i,i
COCC(=O)N1C[C@H](C)[C@H](OC)CN(C)C(=O)c2cc(NC(=O)Nc3cccc(F)c3)ccc2OC[C@@H]1C,11.6µM,nt,10.3µM,i
O=C(Nc1cccc(Cl)c1Cl)c1ccc2c(c1)N(Cc1cccc(Cl)c1)C(=O)c1ccccc1S2=O (stereo unspecified),i,i,i,i
CCn1c(=O)cc(SCC(=O)N2CCN(c3ccccc3F)CC2)c2ccccc21,?,i,26µM!,i
O=C(Nc1ccc(N2CCN(C(=O)c3ccc(Cl)cc3)CC2)cc1)c1ccc2c(c1)OCCO2,13µM,i,23µM,i
CC(=O)c1ccc(NC(=O)CNc2cc(S(=O)(=O)N3CCOCC3)ccc2N2CCCC2)cc1,16.4µM,i,25.9µM,i
CCc1cc2c(=O)c(-c3nc4ccccc4n3C)c(C)oc2c(CN2CCCCC2)c1O,25.9µM,i,?,i

# Screening data deposited in PubChem BioAssay by National Center for Advancing Translational Sciences (NCATS).
